Compound activity (PubChem)
C diff growth: blocks growth of Clostridium difficile | AID 1259249 | Clostridium difficile clinical isolate growth, OD600, 24 h; stronger effect = lower value | growth activity, negative = inhibition, % at 16 µg/mL (by protocol) | hit rate 0.25% among 86,000;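 active = mean growth activity at or below -80% and every replicate also at or below -80%; inconclusive = mean at or below -80% but some replicate above -80%; inactive = mean growth activity above -80%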;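 note: 0% = DMSO wells and -100% = levofloxacin 16 µg/mL wells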
T cruzi growth-1: inhibitors of T. cruzi proliferation; inhibition, % at 8.34 µM; AID 624255; hit rate 5.9% among 77,000; T. cruzi beta-gal in NIH3T3, GalScreen luminescence, 90 h;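 active = mean inhibition above about 93%, with at least 55% of replicates each passing it, limit read from the data, passing the limit was not always enough; inconclusive = only one of those two conditions holds; inactive = neither condition holds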
Pf Dd2 inh: inhibitors of Plasmodium falciparum Dd2 growth; P. falciparum Dd2 growth, SYBR Green, 72 h; stronger effect = lower value; activity change, % at 10 µM; hit rate 2.3% among 94,000; AID 1159554; in the data active = activity change below about -80%; inconclusive = no clear call, values can overlap the other calls
T cruzi growth-2: Trypanosoma cruzi proliferation inhibition; shares compounds with T cruzi growth-1; T. cruzi beta-gal in NIH3T3, GalScreen luminescence, 90 h; inhibition, % at 8.35 µM; hit rate 72% among 5,600; AID 651739;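 active = mean replicate inhibition above about 95% and at least 55% of replicates individually reaching it, limit read from the data; inconclusive = only one of the two criteria is met; inactive = neither criterion is met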
T cruzi growth-3: inhibitors of T. cruzi proliferation. hit rate 21% among 5,600. inhibition, % at 2.09 µM. shares compounds with T cruzi growth-1. AID 651740. T. cruzi beta-gal in NIH3T3, GalScreen luminescence, 90 h;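 active = mean inhibition above about 95%, with at least 55% of replicates also reaching it, limit read from the data; inconclusive = meets just one of the two conditions; inactive = meets neither condition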;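 note: plate controls were neutral control median for no effect and positive control median for full effect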
3T3 cytotox: cytotoxicity in mouse NIH/3T3 fibroblasts; shares compounds with T cruzi growth-1; AID 651742; NIH/3T3 viability, CellTiter-Glo ATP luminescence, 90 h; cytotoxicity (signal decrease), % at 8.35 µM; hit rate 14% among 5,600;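 active = mean signal decrease across replicates above about 35% based on untreated-well scatter, with enough replicates individually passing, limit read from the data; inconclusive = no rule stated though some were filed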;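 note: 0% = median of neutral control wells and 100% = median of positive control wells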
NIH3T3 tox 2: cytotoxicity in mouse NIH/3T3 fibroblasts. shares compounds with T cruzi growth-1. NIH/3T3 viability, CellTiter-Glo ATP luminescence, 90 h. inhibition, % at 24.9 µM. hit rate 56% among 5,600;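 active = mean loss of cell viability signal at or above a set limit, and enough replicates individually reaching it; inconclusive = meets only the mean limit or only the replicate share; inactive = meets neither condition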;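 note: 0% = median of neutral control wells and 100% = median of positive control wells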
The depositor's hits bear a star; ? = inconclusive; / = no result given. A selection: hits, their analogues and other compounds. The true share with any hit is near 6.8%.

SMILES | C diff growth | T cruzi growth-1 | Pf Dd2 inh | T cruzi growth-2 | T cruzi growth-3 | 3T3 cytotox | NIH3T3 tox 2
N#C[C@H]1[C@@H](c2ccc(-c3ccccc3)cc2)[C@@H](CO)N1S(=O)(=O)Cc1ccccc1 | 0 | 91 | -15 | / | / | / | /
COc1ccc(S(=O)(=O)N(C)C[C@@H]2Oc3cc(C4=CCCC4)ccc3S(=O)(=O)N([C@@H](C)CO)C[C@@H]2C)cc1 | 19 | 109* | -61 | 104* | 88 | 27 | 39*
COc1ccc(-c2ccc3c(c2)[C@@H]2[C@@H](CCN2Cc2ccncc2)[C@@H](CO)N3)cc1 | 47 | 84 | -79 | / | / | / | /
C[C@@H]1CN([C@@H](C)CO)C(=O)c2cc(NC(=O)Cc3ccccc3)ccc2O[C@@H]1CN(C)Cc1ccc(-c2ccccc2)cc1 | 14 | ? | 15 | 111* | 59 | 12 | 95*
C[C@H](CO)N1C[C@H](C)[C@@H](CN(C)CC2CC2)Oc2ccc(NS(=O)(=O)c3cccs3)cc2C1=O | 2 | 24 | 5 | / | / | / | /
C[C@@H]1CCCCO[C@H](CN(C)C(=O)Nc2ccccc2)[C@H](C)CN([C@H](C)CO)C(=O)c2cc(NC(=O)Nc3ccc(F)cc3)ccc2O1 | / | 102* | -85* | 104* | 108* | -5 | -26
C/C=C/c1ccc2c(c1)O[C@H](CN(C)C(=O)Nc1ccc(C(F)(F)F)cc1)[C@@H](C)CN([C@@H](C)CO)S2(=O)=O | 0 | 101* | -10 | 88 | 81 | 73* | 98*
COc1ccc2c3c(n(C)c2c1)[C@@H](CO)N(C(=O)C1CC1)CC31CCN(C(=O)C2CCOCC2)CC1 | -2 | / | -16 | / | / | / | /
C[C@@H]1CN([C@H](C)CO)C(=O)c2cc(NC(=O)CCC(F)(F)F)ccc2O[C@@H](C)CCCCO[C@@H]1CN(C)Cc1ccc(Cl)c(Cl)c1 | 16 | 64 | -30 | / | / | / | /
CCCNC(=O)C[C@H]1CC[C@H]2[C@@H](COC[C@@H](O)CN2C(=O)Nc2ccc3c(c2)OCO3)O1 | / | 14 | 0 | / | / | / | /
C/C=C/c1ccc([C@H]2[C@@H](CO)N3CCCCN(C(=O)NC4CCCC4)C[C@H]23)cc1 | 25 | 49 | 6 | / | / | / | /
C[C@H]1CN([C@@H](C)CO)C(=O)Cc2cc(NC(=O)Cc3cn(C)c4ccccc34)ccc2O[C@H]1CN(C)Cc1ccc(Cl)c(Cl)c1 | -4 | 100* | -59 | 107* | 57 | -7 | -3
C[C@@H]1CN([C@@H](C)CO)C(=O)c2cc(NC(=O)c3ccccc3)ccc2O[C@@H](C)CCCCO[C@@H]1CN(C)CC1CCCCC1 | 0 | 25 | -32 | / | / | / | /
C[C@@H]1CN([C@@H](C)CO)C(=O)c2cc(NS(=O)(=O)c3cccs3)ccc2O[C@H]1CN(C)Cc1ccc(Cl)c(Cl)c1 | 6 | 14 | -2 | / | / | / | /
C[C@@H]1CN([C@H](C)CO)C(=O)c2cccc(NC(=O)Nc3ccc(C(F)(F)F)cc3)c2O[C@H]1CN(C)Cc1ccccc1 | 11 | 61 | -33 | / | / | / | /
C[C@H](CO)N1C[C@H](C)[C@@H](CN(C)C(=O)CN(C)C)Oc2cc(C#CCC3CCCC3)ccc2S1(=O)=O | -2 | 122 | -71 | / | / | / | /
CCCNC(=O)N1CCC2(CC1)CN(Cc1cccc(F)c1)[C@@H](CO)c1[nH]c3cc(OC)ccc3c12 | -2 | / | -79 | / | / | / | /
C[C@@H]1CCCCO[C@@H](CN(C)Cc2ccccc2)[C@@H](C)CN([C@H](C)CO)C(=O)c2cc(NC(=O)Nc3ccc(C(F)(F)F)cc3)ccc2O1 | 19 | ? | 32 | 89 | 115* | 29 | 12
C[C@H](CO)N1C[C@H](C)[C@H](CN(C)S(=O)(=O)c2cccs2)Oc2ccc(NC(=O)Cc3ccccc3)cc2C1=O | -5 | -84 | -23 | / | / | / | /
C[C@H]1CN([C@@H](C)CO)C(=O)c2cccc(NS(=O)(=O)c3cccs3)c2O[C@H]1CN(C)Cc1ccc(-c2ccccc2)cc1 | 13 | 75 | -11 | / | / | / | /
Cc1ccccc1-c1ccc([C@@H]2[C@@H](CO)N3CCCCN(C(=O)Nc4ccc(F)cc4)C[C@@H]23)cc1 | 54 | 93 | -13 | / | / | / | /
C[C@H](CO)N1C[C@H](C)[C@@H](CN(C)Cc2ccc(C(F)(F)F)cc2)Oc2ccc(NC(=O)NC3CCCCC3)cc2CC1=O | 1 | 73 | -21 | / | / | / | /
Cc1ccc(-c2ccc([C@H]3[C@@H](CO)N4CCCCN(C(=O)c5ccc(F)cc5)C[C@@H]34)cc2)cc1 | 49 | 113* | -13 | 108* | 86 | 26 | 105*
O=C(C[C@H]1CC[C@@H](NC(=O)c2ccncc2)[C@H](CO)O1)NCCc1ccncc1 | -3 | / | 6 | / | / | / | /
C[C@@H]1CN([C@@H](C)CO)S(=O)(=O)c2ccc(/C=C/c3ccccc3)cc2O[C@H]1CN(C)C(=O)Nc1cccc(F)c1 | 7 | 127* | -50 | 95* | 97* | 49* | 80*
SMILES | C diff growth | T cruzi growth-1 | Pf Dd2 inh | T cruzi growth-2 | T cruzi growth-3 | 3T3 cytotox | NIH3T3 tox 2
O=C([C@H]1[C@H](CO)[C@H]2Cn3c(ccc(-c4cccc(F)c4)c3=O)[C@H]2N1Cc1cocn1)N1CCCCC1 | 0 | ? | 0 | 78 | -20 | 20 | 24*
O=C(C[C@@H]1C=C[C@@H](NC(=O)Nc2ccc(F)cc2)[C@@H](CO)O1)NCc1ccccn1 | 9 | 32 | 12 | / | / | / | /
CC(C)C#Cc1ccc2c(c1)O[C@@H](CN(C)Cc1cccnc1)[C@H](C)CN([C@@H](C)CO)S2(=O)=O | 2 | 107* | -51 | 99* | 92 | 56* | 67*
Cc1noc(C)c1S(=O)(=O)Nc1ccc2c(c1)C(=O)N([C@@H](C)CO)C[C@@H](C)[C@H](CN(C)S(=O)(=O)c1cn(C)cn1)OCCCC[C@H](C)O2 | 3 | -7 | -7 | / | / | / | /
COCCNC(=O)C[C@@H]1C[C@H]2c3cc(NC(=O)Nc4ccc(C(F)(F)F)cc4)ccc3O[C@H]2[C@@H](CO)O1 | / | 40 | -25 | / | / | / | /
N#C[C@H]1[C@@H](c2ccc(C#CC3(O)CCCC3)cc2)[C@H](CO)N1C(=O)C1CCC1 | 5 | 99* | -24 | 104* | 88 | -3 | 69*
O=C(c1ccccc1F)N1CC(=O)N2[C@@H](CO)[C@@H](c3ccc(C#Cc4ccc(F)cc4)cc3)[C@@H]2C1 | 0 | / | -8 | / | / | / | /
C[C@@H](O)C#Cc1ccc2c(c1)O[C@H](CN(C)Cc1cccnc1)[C@@H](C)CN([C@@H](C)CO)S2(=O)=O | 1 | 67 | -6 | / | / | / | /
CN(C)CC(=O)Nc1ccc2c(c1)[C@H]1C[C@@H](CC(=O)NC3CCCC3)O[C@H](CO)[C@H]1O2 | / | -40 | -25 | / | / | / | /
CCCC(=O)Nc1ccc2c(c1)C(=O)N(C)C[C@H](OC)[C@@H](C)CN(C(=O)CC)[C@H](C)CO2 | / | -30 | / | / | / | / | /
O=C(NC1CCCC1)N1CCCCN2[C@@H](CO)[C@H](c3ccc(-c4ccccc4)cc3)[C@@H]2C1 | 2 | 113* | 1 | 95* | 43 | 3 | 95*
CCC(=O)Nc1ccc2c(c1)C(=O)N(C)[C@H]1CC[C@H](CC(=O)N3CCCCC3)O[C@H]1CO2 | -6 | -22 | -2 | / | / | / | /
CN1c2ccc(-c3ccc(C#N)cc3)cc2[C@@H]2[C@@H](CCN2C(=O)CC2CC2)[C@H]1CO | 1 | 104* | -8 | 106* | 85 | 4 | 41*
